Experimental data as given in PubChem BioAssay.
Values without a mark were called inactive. Entries that show only a call come without a potency. For some of these results: Potency and affinity values are given separately. The source made the active and inactive calls. Unless noted, how the calls were made is not given here.

What was measured:
[1] = antimalarial activity against Dd2 strain (AID 2302;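 active means growth inhibition above 50% at the single 2 µM test dose, taken to imply half-maximal potency below 2 µM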); conditions: P. falciparum Dd2 in RBCs, LDH growth readout, 72 h; at 2 µM; active compounds read high
[2] = human hepatoma cell viability loss – ATP luminescence, cytotoxicity control for P. falciparum antimalarial project, primary screen (AID 2303;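 active means inhibition above 50%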); conditions: HepG2 viability, 24-48 h, at 10 µM, active compounds read high
[3] = molecular target: L-lactate dehydrogenase (Plasmodium falciparum (isolate CDC / Honduras)) (UniProt Q27743); assay: PfLDH activity inhibition – cell lysate, 3D7 strain, counter-screen for P. falciparum growth inhibition project (AID 2304); conditions: P. falciparum 3D7 crude extract, LDH APAD/NBT absorbance; at 2 µM; active compounds read high
[4] = inhibition of 3D7 malaria parasite growth – strain 3D7 (AID 2306); conditions: P. falciparum 3D7 erythrocytic growth, LDH absorbance, 72 h; at 2 µM; active compounds read high
[5] = molecular target: Calcium-dependent protein kinase 1 (Plasmodium falciparum (isolate 3D7)) (UniProt P62344); assay: PfCDPK1 kinase inhibitors, biochemical, TCAMS library (AID 1159585; cut-off not given, nearly all actives have IC50 up to about 0.98 µM;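 further: inhibitors leave more ATP so luminescence rises with inhibition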); conditions: recombinant PfCDPK1, Kinase-Glo ATP depletion luminescence
[6] = molecular target: Plasmodium falciparum protein kinase 6 (PK6, PF3D7_1337100) (UniProt Q8IDW1); assay: PfPK6 kinase inhibitors, biochemical, TCAMS library (AID 1159586); conditions: recombinant PfPK6, Kinase-Glo ATP depletion luminescence
[7] = molecular target: Protein kinase 7 (PK7), Plasmodium falciparum 3D7 (PF3D7_0213400) (UniProt Q7YTF7); assay: inhibition of Plasmodium PK7 catalytic activity – biochemical, TCAMS antimalarial set, Kinase-Glo luminescence (AID 1159587); conditions: recombinant PfPK7, Kinase-Glo ATP depletion luminescence
[8] = molecular target: Calcium-dependent protein kinase 4 (Plasmodium falciparum (isolate 3D7)) (UniProt Q8IBS5); assay: PfCDPK4 kinase inhibitors, biochemical, TCAMS library (AID 1159588; cut-off not given, nearly all actives have IC50 up to about 0.91 µM); conditions: recombinant PfCDPK4, Kinase-Glo ATP depletion luminescence
Chain of Calcium-dependent protein kinase 4 (Plasmodium falciparum (isolate 3D7)) (Q8IBS5 whole entry, looked up): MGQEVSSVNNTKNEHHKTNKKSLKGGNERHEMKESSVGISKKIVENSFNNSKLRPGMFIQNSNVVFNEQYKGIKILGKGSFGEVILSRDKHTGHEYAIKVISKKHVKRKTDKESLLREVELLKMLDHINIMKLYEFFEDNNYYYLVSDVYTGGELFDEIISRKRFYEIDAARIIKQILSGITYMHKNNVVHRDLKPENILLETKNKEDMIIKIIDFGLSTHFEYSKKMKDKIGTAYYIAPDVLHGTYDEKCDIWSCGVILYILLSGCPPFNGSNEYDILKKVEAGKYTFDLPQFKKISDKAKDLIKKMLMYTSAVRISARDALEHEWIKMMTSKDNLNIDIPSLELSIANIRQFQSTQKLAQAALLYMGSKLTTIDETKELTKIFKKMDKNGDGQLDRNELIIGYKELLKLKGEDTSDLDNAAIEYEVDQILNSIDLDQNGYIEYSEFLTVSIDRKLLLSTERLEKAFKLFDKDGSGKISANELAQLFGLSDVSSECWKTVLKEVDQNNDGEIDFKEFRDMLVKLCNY

Chain of Calcium-dependent protein kinase 1 (Plasmodium falciparum (isolate 3D7)) (P62344 whole entry, looked up): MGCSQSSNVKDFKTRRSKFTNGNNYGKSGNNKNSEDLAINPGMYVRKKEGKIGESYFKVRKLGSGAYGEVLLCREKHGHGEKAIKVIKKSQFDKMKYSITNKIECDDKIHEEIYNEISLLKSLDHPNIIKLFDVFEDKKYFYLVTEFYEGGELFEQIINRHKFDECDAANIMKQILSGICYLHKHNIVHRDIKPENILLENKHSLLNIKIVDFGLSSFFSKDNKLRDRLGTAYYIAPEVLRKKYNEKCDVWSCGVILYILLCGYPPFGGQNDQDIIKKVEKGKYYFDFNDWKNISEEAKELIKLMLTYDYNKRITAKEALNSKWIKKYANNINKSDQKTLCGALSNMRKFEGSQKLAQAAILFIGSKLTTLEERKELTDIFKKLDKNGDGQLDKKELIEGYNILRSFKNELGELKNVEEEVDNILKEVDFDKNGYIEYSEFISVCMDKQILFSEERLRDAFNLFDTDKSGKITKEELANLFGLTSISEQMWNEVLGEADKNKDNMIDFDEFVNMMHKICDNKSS
Chain of Plasmodium falciparum protein kinase 6 (PK6, PF3D7_1337100) (Q8IDW1 1-305): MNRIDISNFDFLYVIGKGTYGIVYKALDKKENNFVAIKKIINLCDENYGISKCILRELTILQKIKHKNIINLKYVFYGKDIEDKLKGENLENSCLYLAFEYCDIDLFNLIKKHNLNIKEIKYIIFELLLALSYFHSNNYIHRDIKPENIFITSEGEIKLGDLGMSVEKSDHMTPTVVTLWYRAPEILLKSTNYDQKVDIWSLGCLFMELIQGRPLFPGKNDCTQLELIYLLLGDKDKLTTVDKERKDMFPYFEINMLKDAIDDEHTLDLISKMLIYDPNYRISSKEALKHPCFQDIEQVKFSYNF
Chain of Protein kinase 7 (PK7), Plasmodium falciparum 3D7 (PF3D7_0213400) (Q7YTF7 1-343): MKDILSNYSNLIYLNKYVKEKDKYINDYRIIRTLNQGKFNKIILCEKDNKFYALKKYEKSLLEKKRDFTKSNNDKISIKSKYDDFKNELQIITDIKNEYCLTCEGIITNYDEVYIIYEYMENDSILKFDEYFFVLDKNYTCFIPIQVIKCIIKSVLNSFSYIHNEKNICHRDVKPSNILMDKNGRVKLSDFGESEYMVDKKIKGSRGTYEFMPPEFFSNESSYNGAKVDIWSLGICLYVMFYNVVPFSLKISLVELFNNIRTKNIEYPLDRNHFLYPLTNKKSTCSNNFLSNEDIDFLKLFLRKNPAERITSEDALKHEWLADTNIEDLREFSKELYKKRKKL
Chain of L-lactate dehydrogenase (Plasmodium falciparum (isolate CDC / Honduras)) (Q27743 whole entry, looked up): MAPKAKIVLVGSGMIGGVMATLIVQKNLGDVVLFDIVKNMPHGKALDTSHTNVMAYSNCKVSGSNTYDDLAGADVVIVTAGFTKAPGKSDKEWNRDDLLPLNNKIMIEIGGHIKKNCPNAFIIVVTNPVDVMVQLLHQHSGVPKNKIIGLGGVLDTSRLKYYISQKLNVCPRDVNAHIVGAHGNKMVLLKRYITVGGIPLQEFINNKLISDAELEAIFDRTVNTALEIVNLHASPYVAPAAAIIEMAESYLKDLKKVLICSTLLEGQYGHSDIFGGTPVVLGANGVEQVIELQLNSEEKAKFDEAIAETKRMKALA

**Q.** With `OCCN1CCN(Cc2ccc(-c3cccc(-c4nc5ccc(F)cc5[nH]4)c3)cc2)CC1` as the compound, how does the growth inhibition [1] read?
**A.** 61% (active)

**Q.** And the inhibition [2]?
**A.** 21%

**Q.** And the inhibition [3]?
**A.** -2%

**Q.** What about the growth inhibition [4] of the same compound?
**A.** 100% (active)

**Q.** What about the outcome [5] of the same compound?
**A.** inactive

**Q.** What about the outcome [6] of the same compound?
**A.** inactive

**Q.** What about the outcome [7] of the same compound?
**A.** inactive

**Q.** What about the outcome [8] of the same compound?
**A.** inactive

**Q.** For `Cc1[nH]c(C)c(-c2ccc(OCCCCSc3ccncc3)cc2)c(=O)c1Br`, which growth inhibition [1] is on record?
**A.** 97% (active)

**Q.** And the inhibition [2]?
**A.** -3%

**Q.** What about the inhibition [3] of the same compound?
**A.** -2%

**Q.** What about the growth inhibition [4] of the same compound?
**A.** 97% (active)

**Q.** What about the outcome [5] of the same compound?
**A.** inactive

**Q.** And the outcome [6]?
**A.** inactive

**Q.** What about the outcome [7] of the same compound?
**A.** inactive

**Q.** And the outcome [8]?
**A.** inactive

**Q.** Which growth inhibition [1] does the source give for `O=C(Nc1ccc(OC2CCN(Cc3ccsc3)CC2)c(Cl)c1)c1ccco1` here?
**A.** 85% (active)

**Q.** What about the inhibition [2] of the same compound?
**A.** 7%

**Q.** And the inhibition [3]?
**A.** -4%

**Q.** What about the growth inhibition [4] of the same compound?
**A.** 87% (active)

**Q.** And the outcome [5]?
**A.** inactive

**Q.** What about the outcome [6] of the same compound?
**A.** inactive

**Q.** What about the outcome [7] of the same compound?
**A.** inactive

**Q.** And the outcome [8]?
**A.** inactive

**Q.** What does the source list for `Cc1cccc2[nH]c(-c3ccc(-c4cccc(CN5CCN(c6ccc(C#N)cn6)CC5)c4)s3)nc12`?
**A.** growth inhibition [1]: 8%; inhibition [2]: 37%; inhibition [3]: 2%; growth inhibition [4]: 85% (active); outcome [5]: inactive; outcome [6]: inactive; outcome [7]: inactive; outcome [8]: inactive

**Q.** Which growth inhibition [1] does the source give for `Cc1cc(Nc2ccc(C)c(Cl)c2)n2nc(C(F)(F)F)nc2n1` here?
**A.** 97% (active)

**Q.** What about the inhibition [2] of the same compound?
**A.** 2%

**Q.** And the inhibition [3]?
**A.** 2%

**Q.** And the growth inhibition [4]?
**A.** 98% (active)

**Q.** And the outcome [5]?
**A.** inactive

**Q.** What about the outcome [6] of the same compound?
**A.** inactive

**Q.** What about the outcome [7] of the same compound?
**A.** inactive

**Q.** And the outcome [8]?
**A.** inactive

**Q.** Which results are given for `COc1cccc(Nc2nc(C)cc(NCc3ccc(-n4ccnc4)cc3)n2)c1`?
**A.** growth inhibition [1]: 99% (active); inhibition [2]: -13%; inhibition [3]: -5%; growth inhibition [4]: 101% (active); outcome [5]: inactive; outcome [6]: inactive; outcome [7]: inactive; outcome [8]: inactive

**Q.** With `COc1ccc(F)cc1-c1ccc(C(=O)N2CCCN(c3ccc(C(F)(F)F)cn3)CC2)cc1` as the compound, how does the growth inhibition [1] read?
**A.** 100% (active)

**Q.** What about the inhibition [2] of the same compound?
**A.** 4%

**Q.** And the inhibition [3]?
**A.** -3%

**Q.** What about the growth inhibition [4] of the same compound?
**A.** 101% (active)

**Q.** What about the outcome [5] of the same compound?
**A.** inactive

**Q.** And the outcome [6]?
**A.** inactive

**Q.** What about the outcome [7] of the same compound?
**A.** inactive

**Q.** And the outcome [8]?
**A.** inactive

**Q.** Which results are given for `O=C(Nc1ccc(C(F)(F)F)cc1)c1cccc(S(=O)(=O)NC2CCN(Cc3ccccc3)C2)c1` (stereo not given)?
**A.** growth inhibition [1]: -2%; inhibition [2]: 39%; inhibition [3]: -5%; growth inhibition [4]: 88% (active); outcome [5]: inactive; outcome [6]: inactive; outcome [7]: inactive; outcome [8]: inactive

**Q.** With `CCCCCCC(C)c1cc(O)c2c(c1)OC(=O)CC2(CC)c1ccccn1` (stereo not given) as the compound, how does the growth inhibition [1] read?
**A.** -2%

**Q.** What about the inhibition [2] of the same compound?
**A.** 15%

**Q.** What about the inhibition [3] of the same compound?
**A.** -2%

**Q.** And the growth inhibition [4]?
**A.** 100% (active)

**Q.** And the outcome [5]?
**A.** inactive

**Q.** And the outcome [6]?
**A.** inactive

**Q.** What about the outcome [7] of the same compound?
**A.** inactive

**Q.** And the outcome [8]?
**A.** inactive

**Q.** What does the source list for `CCC(C)NS(=O)(=O)c1ccc2nc(Nc3cccc(SC)c3)n(C(C)C(C)C)c2c1` (stereo not given)?
**A.** growth inhibition [1]: 70% (active); inhibition [2]: -1%; inhibition [3]: 2%; growth inhibition [4]: 94% (active); outcome [5]: inactive; outcome [6]: inactive; outcome [7]: inactive; outcome [8]: inactive

**Q.** Which growth inhibition [1] does the source give for `CN(CCc1ccccc1)c1ncc(-c2cccc(CNCCC3CCCN3C)c2)cn1` (stereo not given) here?
**A.** 98% (active)

**Q.** And the inhibition [2]?
**A.** 99% (active)

**Q.** What about the inhibition [3] of the same compound?
**A.** -1%

**Q.** What about the growth inhibition [4] of the same compound?
**A.** 92% (active)

**Q.** And the outcome [5]?
**A.** inactive

**Q.** And the outcome [6]?
**A.** inactive

**Q.** And the outcome [7]?
**A.** inactive

**Q.** What about the outcome [8] of the same compound?
**A.** inactive

**Q.** Which growth inhibition [1] does the source give for `CCCCCCN=C(N)c1ccc(OCCCCCOc2ccc(C(N)=NCCCCCC)cc2)cc1` here?
**A.** 98% (active)

**Q.** And the inhibition [2]?
**A.** 55% (active)

**Q.** And the inhibition [3]?
**A.** -8%

**Q.** What about the growth inhibition [4] of the same compound?
**A.** 97% (active)

**Q.** And the outcome [5]?
**A.** inactive

**Q.** And the outcome [6]?
**A.** inactive

**Q.** What about the outcome [7] of the same compound?
**A.** inactive

**Q.** And the outcome [8]?
**A.** inactive

**Q.** With `CN1CCN(S(=O)(=O)c2ccc3nccc(Nc4ccc(Oc5ccccc5)cc4)c3c2)CC1` as the compound, how does the growth inhibition [1] read?
**A.** 91% (active)

**Q.** What about the inhibition [2] of the same compound?
**A.** -9%

**Q.** And the inhibition [3]?
**A.** -3%

**Q.** What about the growth inhibition [4] of the same compound?
**A.** 98% (active)

**Q.** What about the outcome [5] of the same compound?
**A.** inactive

**Q.** And the outcome [6]?
**A.** inactive

**Q.** What about the outcome [7] of the same compound?
**A.** inactive

**Q.** What about the outcome [8] of the same compound?
**A.** inactive

**Q.** With `COc1cc2nc(Nc3ccc(Oc4ccccc4)cc3)nc(Nc3ccc(Oc4ccccc4)cc3)c2cc1OC` as the compound, how does the growth inhibition [1] read?
**A.** 45%

**Q.** And the inhibition [2]?
**A.** 5%

**Q.** What about the inhibition [3] of the same compound?
**A.** 6%

**Q.** What about the growth inhibition [4] of the same compound?
**A.** 95% (active)

**Q.** What about the outcome [5] of the same compound?
**A.** inactive

**Q.** What about the outcome [6] of the same compound?
**A.** inactive

**Q.** What about the outcome [7] of the same compound?
**A.** inactive

**Q.** And the outcome [8]?
**A.** inactive

**Q.** With `Cc1cc(C(F)(F)F)cc(-n2ncc(-c3ccc(C(=O)NCCNCc4ccccc4)cc3)c2N)n1` as the compound, how does the growth inhibition [1] read?
**A.** 9%

**Q.** What about the inhibition [2] of the same compound?
**A.** 98% (active)

**Q.** And the inhibition [3]?
**A.** -1%

**Q.** What about the growth inhibition [4] of the same compound?
**A.** 91% (active)

**Q.** What about the outcome [5] of the same compound?
**A.** inactive

**Q.** And the outcome [6]?
**A.** inactive

**Q.** What about the outcome [7] of the same compound?
**A.** inactive

**Q.** What about the outcome [8] of the same compound?
**A.** inactive

**Q.** Which growth inhibition [1] does the source give for `O=C(Nc1ccc(F)cc1)NC1CCN(c2ccnc3cc(Cl)ccc23)C1` (stereo not given) here?
**A.** 67% (active)

**Q.** What about the inhibition [2] of the same compound?
**A.** 17%

**Q.** And the inhibition [3]?
**A.** 2%

**Q.** What about the growth inhibition [4] of the same compound?
**A.** 101% (active)

**Q.** What about the outcome [5] of the same compound?
**A.** inactive

**Q.** What about the outcome [6] of the same compound?
**A.** inactive

**Q.** What about the outcome [7] of the same compound?
**A.** inactive

**Q.** What about the outcome [8] of the same compound?
**A.** inactive

**Q.** With `Cc1cccc2[nH]c(-c3ccc(-c4cccc(CNCc5ccc(CN)cc5)c4)s3)nc12` as the compound, how does the growth inhibition [1] read?
**A.** 48%

**Q.** And the inhibition [2]?
**A.** 11%

**Q.** What about the inhibition [3] of the same compound?
**A.** -2%

**Q.** What about the growth inhibition [4] of the same compound?
**A.** 99% (active)

**Q.** What about the outcome [5] of the same compound?
**A.** inactive

**Q.** And the outcome [6]?
**A.** inactive

**Q.** And the outcome [7]?
**A.** inactive

**Q.** And the outcome [8]?
**A.** inactive

**Q.** Which growth inhibition [1] does the source give for `N#Cc1ccc(N2CCN(Cc3ccc(-c4ccc(-c5nc6ccc(C(F)(F)F)cc6[nH]5)cc4)cc3)CC2)nc1` here?
**A.** 90% (active)

**Q.** And the inhibition [2]?
**A.** 19%

**Q.** And the inhibition [3]?
**A.** 4%

**Q.** What about the growth inhibition [4] of the same compound?
**A.** 101% (active)

**Q.** What about the outcome [5] of the same compound?
**A.** inactive

**Q.** And the outcome [6]?
**A.** inactive

**Q.** And the outcome [7]?
**A.** inactive

**Q.** What about the outcome [8] of the same compound?
**A.** inactive

**Q.** Which growth inhibition [1] does the source give for `CN(C)C(CNC(=O)c1cc(-c2ccncc2)c(-c2ccc(Cl)c(O)c2)o1)c1ccccc1` (stereo not given) here?
**A.** 28%

**Q.** And the inhibition [2]?
**A.** 28%

**Q.** And the inhibition [3]?
**A.** 0%

**Q.** And the growth inhibition [4]?
**A.** 91% (active)

**Q.** And the outcome [5]?
**A.** inactive

**Q.** What about the outcome [6] of the same compound?
**A.** inactive

**Q.** And the outcome [7]?
**A.** inactive

**Q.** And the outcome [8]?
**A.** inactive

**Q.** Which growth inhibition [1] does the source give for `CCCCCCc1c(C)[nH]c2cc(OC)ccc2c1=O` here?
**A.** 97% (active)

**Q.** What about the inhibition [2] of the same compound?
**A.** 10%

**Q.** What about the inhibition [3] of the same compound?
**A.** 3%

**Q.** What about the growth inhibition [4] of the same compound?
**A.** 97% (active)

**Q.** And the outcome [5]?
**A.** inactive

**Q.** What about the outcome [6] of the same compound?
**A.** inactive

**Q.** What about the outcome [7] of the same compound?
**A.** inactive

**Q.** What about the outcome [8] of the same compound?
**A.** inactive
